# Laboratory results taken from PubChem BioAssay AID588342 (National Center for Advancing Translational Sciences (NCATS), 2011).
# The campaign covered roughly 360,000 compounds. About 25,000 (6.9%) were called active. Roughly 9% stayed inconclusive and do not appear here. The full list was thinned out, with actives kept by preference. A number with no mark means an inactive call. The call rests on the fitted dose curve; in most records, active means well fitted inhibition curve with a large enough effect; inconclusive means small, poorly fitted or top-dose-only effect; inactive means flat fitted curve, though single readings scatter.
# Molecular target: Luciferin 4-monooxygenase (Photinus pyralis) (UniProt P08659)
# Sequence (P08659 whole entry, looked up): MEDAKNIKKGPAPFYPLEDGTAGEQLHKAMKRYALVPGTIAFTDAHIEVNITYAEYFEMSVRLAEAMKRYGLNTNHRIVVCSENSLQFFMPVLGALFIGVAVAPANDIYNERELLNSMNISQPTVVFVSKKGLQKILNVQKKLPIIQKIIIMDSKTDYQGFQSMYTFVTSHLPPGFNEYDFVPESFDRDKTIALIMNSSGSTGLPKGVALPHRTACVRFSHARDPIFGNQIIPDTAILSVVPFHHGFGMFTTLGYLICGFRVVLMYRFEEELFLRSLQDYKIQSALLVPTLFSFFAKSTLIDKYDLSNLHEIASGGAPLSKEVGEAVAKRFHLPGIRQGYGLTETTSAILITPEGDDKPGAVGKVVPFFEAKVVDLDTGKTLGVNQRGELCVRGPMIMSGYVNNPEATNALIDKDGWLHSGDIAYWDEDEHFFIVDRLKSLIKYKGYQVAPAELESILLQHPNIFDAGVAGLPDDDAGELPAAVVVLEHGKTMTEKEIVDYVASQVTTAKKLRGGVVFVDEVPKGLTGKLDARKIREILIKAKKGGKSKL
# Test: qHTS profiling assay for firefly luciferase inhibitor/activator using purifed enzyme and Km concentrations of substrates (counterscreen for miR-21 project); further: nearly all actives have a fitted effect of over 55% in size;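 on activity change, negative = inhibition: plate controls were vehicle for no effect and reference inhibitor for full effect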
# Settings: purified FLuc, luminescence inhibition; series mostly up to 57.5 µM; activity change, negative = inhibition: at the top concentration
# How it was run: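 Purified P. pyralis luciferase, 10 nM final, with Km-level 10 uM D-luciferin and 10 uM ATP in 50 mM Tris acetate pH 7.5, 10 mM Mg acetate, 0.01% Tween-20, 0.05% BSA; 6-point qHTS titration about 60 µM downward; luminescence read.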
# Potency means the concentration at half of the fitted maximal effect.
SMILES,"activity change, negative = inhibition",Potency
Cc1cc(C)cc(NC(=O)Cn2c(=O)c3ccccc3n3nncc23)c1,2.23%,–
Cc1cccc(N2CCN(c3c(CN4CCCC4)c(=O)oc4ccccc34)CC2)c1C,-0.54%,–
O=C(NCC(=O)N(c1ccccc1)C(C(=O)NCC1CCCO1)c1ccccc1)c1cccs1 (configuration not stated),1.75%,–
CCCn1c(=N)n(CC(O)COc2ccccc2OC)c2ccccc21 (configuration not stated),0.404%,–
O=C(CN1CCc2cc3c(cc2C1)OCCCO3)Nc1ccccc1,-8.71%,–
Cc1c(NS(=O)(=O)c2ccc(Cl)cc2)c(=O)n(-c2ccccc2)n1C,5.5%,–
O=C(NCCc1ccc(Cl)cc1)c1ccc2nc(CCc3ccccc3)oc2c1,1.26%,–
O=[N+]([O-])c1cc(S(=O)(=O)NCCc2ccccn2)ccc1Cl,3.12%,–
COc1ccc(CNC(=O)CSc2nc3ccccc3nc2Cc2ccccc2)cc1,-6.86%,–
CCOCCCNC(=O)c1c(NC(=O)c2nc(SC)ncc2Cl)sc2c1CCCC2,-1.87%,–
CCN(CC)C(=O)CSC1c2ccccc2C(=O)N1c1ccccc1 (configuration not stated),-6.61%,–
COc1ccc(CC(=O)Nc2nnc3n2CCS3)cc1OC,-3.34%,–
Cc1c(Cl)cccc1NC(=O)NCCCN1CCCC1=O,-0.71%,–
CCS(=O)(=O)N1CCc2cc(C(=O)N3CCN(c4ccccc4OC)CC3)ccc21,-4.59%,–
Cc1ccc(C(=O)CNc2ccc(F)cc2)cc1,–,4.78 µM (active)
COc1ccc(-c2ocnc2C(=O)Nc2ccc3c(c2)CCC3)cc1,–,7.57 µM (active)
Cc1ccc(S(=O)(=O)Nc2nc3ccccc3nc2N2CCc3ccccc3C2)cc1,-14.3%,–
O=C(CC1SC(=Nc2ccccc2)N(Cc2ccccn2)C1=O)Nc1cccc(Cl)c1 (configuration not stated),-19.3%,–
CC1CCc2sc(C(=O)NCC(c3ccco3)N3CCCCC3)cc2C1 (configuration not stated),-3.5%,–
COc1cccc(Cn2cc(/C=N/NC(=O)c3cc(O)cc(O)c3)c3ccccc32)c1,–,26.9 µM (active)
CCOC(=O)C1CCCN(CCSc2ccc(C)cc2)C1 (configuration not stated),0.266%,–
CCOc1ccc(S(=O)(=O)Nc2ccc3oc4c(c3c2)CC(C)CC4)cc1 (configuration not stated),-12.4%,–
O=C(CSc1ncc(CO)n1Cc1ccc(Cl)cc1)NCc1ccc(F)cc1,-7.26%,–
O=C(NCC(c1ccc(Cl)cc1)N1CCOCC1)c1ccccc1F (configuration not stated),-2.7%,–
CC(C)(C)OC(=O)N1CCC(c2c(C(=O)NCCc3ccsc3)cnn2-c2ccc(F)cc2F)CC1,-7.33%,–
O=C(CCNS(=O)(=O)c1ccc(Br)cc1)NCC1CCCO1 (configuration not stated),3.61%,–

SMILES,"activity change, negative = inhibition",Potency
CC(=O)c1nn(-c2cccc(Br)c2)cc1C(=O)c1cccc2ccccc12,-2.37%,–
Cc1ccc(S(=O)(=O)N2CCCCC2)cc1NC(=O)[C@@H]1CCCN1C(=O)c1cccs1,0.451%,–
C/C(=N\Nc1ncc(Cl)cc1Cl)c1ccc(S(=O)(=O)NCc2ccco2)cc1,–,16.9 µM (active)
Cc1cccc(-n2c(=O)c3c(c4cc(C)ccc4n3C)n(CC(=O)Nc3ccccc3Cl)c2=O)c1,-3.48%,–
COc1ccc(S(=O)(=O)/N=C2\C=C(NS(=O)(=O)c3ccccc3)C(=O)c3ccccc32)cc1,–,15.1 µM (active)
COc1cccc(NC(=O)Nc2ccc3c(c2)N(C)C(=O)c2ccccc2S3)c1,1.22%,–
Cc1cc2nn(-c3ccc(Cl)cc3)nc2cc1NC(=O)C(C)C,–,0.379 µM (active)
Cc1cccc(NC(=O)c2sc3nc(N4CCOCC4)c4c(c3c2N)CCCC4)c1,-18%,–
Cc1ccc2sc(N(Cc3cccnc3)C(=O)C3COc4ccccc4O3)nc2c1C (configuration not stated),5.08%,–
O=C(O)CS/C(=C\c1ccc(F)cc1)c1nc2ccccc2s1,–,23.9 µM (active)
CC(C)(c1ccccc1)c1ccc(OCCN2CCCC2)cc1,0.0605%,–
CCCC(=O)Nc1nc2ccc(NC(=O)c3c(F)c(F)c(OC)c(F)c3F)cc2s1,0.027%,–
COc1ccc2c(-c3ccccc3)cc(SCC(=O)N(C)C3CCS(=O)(=O)C3)nc2c1 (configuration not stated),-10.2%,–
O=C(NCC#CCSc1nnc(-c2cccc3ccccc23)o1)c1cccs1,1.74%,–
CCc1noc(C)c1C(=O)Nc1nc2ccc(OC)cc2s1,–,5.36 µM (active)
CCCCC/C=C/C1=CC(=O)C[C@H](c2ccc(Cl)cc2)C1,-0.231%,–
O=C(Nc1nnc(CCN2CCCCC2)s1)c1cccc(Cl)c1,-2.89%,–
Cc1nc(NC(=O)c2cccc(Cl)c2)sc1-c1csc(Nc2cccc(Cl)c2)n1,-19.1%,–
Cc1ccc(OCC(=O)Nc2ccc(OCc3cc(=O)n4c(C)csc4n3)cc2)cc1C,-0.234%,–
COc1ccc(NC(=O)c2cnc(Nc3ccc(C)c(Cl)c3)c3ccccc23)cc1OC,-0.0929%,–
CCOc1ccc(-c2cc3nc(C4CCN(C(=O)OC(C)(C)C)CC4)c(C(=O)Nc4ccc(C(=O)OC)cc4)cn3n2)cc1,-8.05%,–
COc1ccc(OC)c(-n2nnc(-c3nc(-c4cc(OC)c(OC)c(OC)c4)no3)c2C)c1,-1.25%,–
O=C(CSC(=S)N1CCOCC1)c1cc(Br)cc(Br)c1O,-14.9%,–
COc1ccc(CNc2nc(-c3ccc(Cl)cc3)nn2C(=O)c2ccccc2)cc1,-0.962%,–
Cc1ccc(CNS(=O)(=O)c2ccc(C(=O)N(C)C)s2)cc1,-9.37%,–
Cc1ccc(S(=O)(=O)N(C)CC(=O)NCC(c2ccc(F)cc2)N2CCOCC2)cc1 (configuration not stated),6.77%,–
